Artemis inh – Artemis (human) endonuclease inhibition; Q96SD1; recombinant Artemis, quenched FAM hairpin cleavage fluorescence; inhibition, % at 10 µM; 30,000 compounds, 0.78% hits;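 active = at 10 µM dose, at least 30% inhibition, measured as corrected fluorescence normalized to stimulator and neutral control wells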
Target sequence (Q96SD1 whole entry, looked up): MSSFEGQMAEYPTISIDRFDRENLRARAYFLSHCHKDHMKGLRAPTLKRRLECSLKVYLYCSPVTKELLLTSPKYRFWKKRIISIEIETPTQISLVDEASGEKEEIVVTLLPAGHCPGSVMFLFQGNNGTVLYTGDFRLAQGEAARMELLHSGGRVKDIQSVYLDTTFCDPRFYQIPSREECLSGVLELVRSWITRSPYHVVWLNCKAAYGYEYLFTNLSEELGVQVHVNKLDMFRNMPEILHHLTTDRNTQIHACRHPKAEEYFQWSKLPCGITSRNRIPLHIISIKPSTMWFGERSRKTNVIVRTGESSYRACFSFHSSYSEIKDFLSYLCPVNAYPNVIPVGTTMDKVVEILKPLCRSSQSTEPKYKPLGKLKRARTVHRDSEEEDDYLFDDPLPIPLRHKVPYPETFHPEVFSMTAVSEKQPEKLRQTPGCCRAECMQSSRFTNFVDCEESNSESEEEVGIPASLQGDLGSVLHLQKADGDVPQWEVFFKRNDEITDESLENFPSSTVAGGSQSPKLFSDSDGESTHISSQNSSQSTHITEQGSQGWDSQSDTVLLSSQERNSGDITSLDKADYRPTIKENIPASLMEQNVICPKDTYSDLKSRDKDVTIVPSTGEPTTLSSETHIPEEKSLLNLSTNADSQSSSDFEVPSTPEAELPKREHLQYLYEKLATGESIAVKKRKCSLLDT
An asterisk follows results filed as active. Shown is part of a subset that was picked to be rich in hits.

SMILES	Artemis inh
C(=N\N1CCN(C2c3ccccc3-c3ccccc32)CC1)/c1ccccn1	32*
CC(=O)c1c(C)nc2nonc2c1N	-2
COc1cccc(/C=N/NC(=O)c2[nH]c(C)c(C(=O)N/N=C/c3cccc(OC)c3O)c2C)c1O	91*
O=S(=O)(Nc1cccc2c1ccc1cccn12)c1cccs1	7
Cc1nc(C)c(C(=O)Nc2ccccc2)s1	-4
CC(C)CCn1c(N2CCN(c3cccc(Cl)c3)CC2)nc2c1c(=O)[nH]c(=O)n2C	27
COc1ccc(OC)c(NC(=O)Cc2coc3ccc4ccccc4c23)c1	6
O=C1/C(=C\c2ccco2)SC(=S)N1Cc1ccccc1	16
CCCCOc1[nH]c2nc(-c3ccco3)n(Cc3ccco3)c(=N)c2c1C#N	16
Cc1ccc(S(=O)(=O)N2CCOCC2)cc1C(=O)N1c2ccccc2Sc2ccccc21	7
N#Cc1nc(-c2ccc(OCc3ccccc3)cc2)oc1NCc1ccco1	-5
Cc1cc(N2C(=O)C(O)=C(C(=O)c3ccc(C)o3)C2c2cccs2)no1 (stereo not given)	16
Cc1ccc(C(=O)c2cn[nH]c2-c2ccccc2O)cc1	-1
Cc1cc(NC(=O)CSc2nc3ccccc3c(=O)n2-c2ccccc2)no1	-6
CSc1ccc2[nH]c(=O)cc(C)c2c1	-5
COc1ccc(-c2nnc(SCC(=O)NC(C)C)n2CC2CCCO2)cc1OC (stereo not given)	-6
COc1cc(-c2[nH]nc3c2C(c2ccoc2)C(C#N)=C(N)O3)cc(OC)c1OC (stereo not given)	7
c1ccc(N2CCN(c3nc(NCc4ccco4)c4ccccc4n3)CC2)cc1	25
COc1cccc(CN(C(=O)c2ccco2)C(C(=O)NC2CCCC2)c2cccnc2)c1 (stereo not given)	-2
CCS(=O)(=O)NCCc1cc2c(OC)ccc(OC)c2[nH]c1=O	-4
